In PubChem BioAssay (NCATS):
Results filed as inconclusive are left out. Values without a mark were called inactive. Calls come from the whole dose curve; as a rule, active = well fitted curve in the direction sought with a large enough effect; inconclusive = small, poorly fitted or top-dose-only effect, or another doubt; inactive = no such curve, though single readings can be large; an effect the other way counts as inactive or inconclusive.

Assay: qHTS of pediatric cancer cell lines to identify multiple opportunities for drug repurposing: Primary screen for NB1643 cells (AID 1347099);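 note: plate controls were DMSO neutral control for no effect and bortezomib positive control for full effect; nearly all actives have a fitted effect of over 50% in size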
Settings: NB1643 neuroblastoma viability, CellTiter-Glo luminescence, 48 h; series mostly up to 46 µM; activity change, negative = cytotoxic: at the top concentration
Procedure, shortened: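 Plated cells (500-1,000 per well, growth media) were allowed to settle for 5 hours, treated with compound dilutions for 48 hours, then lysed with CellTiter-Glo for 15 min at room temperature before luminescence reading.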

Compound	activity change, negative = cytotoxic
C=CCn1c(=O)n([C@@H]2O[C@H](CO)[C@@H](O)[C@H]2O)c2nc(N)[nH]c(=O)c21	6.03%
O=C1c2c(O)cccc2Cc2cccc(O)c21	9.77%
CC1(C)OC(=O)NC1=O	2.53%
CC1CC(OC(=O)C(O)c2ccccc2)CC(C)(C)N1C (stereo unspecified)	28.7%
OCC(CO)N[C@H]1C[C@](O)(CO)[C@@H](O)[C@H](O)[C@H]1O	29.4%
CCn1cc(C(=O)O)c(=O)c2cnc(N3CCNCC3)nc21	4.21%
CCCCC(CC)COC(=O)c1ccccc1O (stereo unspecified)	8.8%
CCN(CC)C(=O)Nc1ccc(OCC(O)CNC(C)(C)C)c(C(C)=O)c1 (stereo unspecified)	0%
C[C@@H]1CC[C@@]2(OC1)O[C@H]1C[C@H]3[C@@H]4CC[C@H]5C[C@@H](O)CC[C@]5(C)[C@H]4CC(=O)[C@]3(C)[C@H]1[C@@H]2C	31.5% [at 4.84 µM]
C[C@@H]1CN(c2c(F)c(F)c3c(=O)c(C(=O)O)cn(C4CC4)c3c2F)C[C@H](C)N1	16% [at 16.1 µM]
Cc1ccc(C(C)C)cc2c(C)ccc1-2	9.78%
Cc1cc(O)cc2c1O[C@](C)(CCC[C@H](C)CCC[C@H](C)CCCC(C)C)CC2	-5.43%
COc1ccc(S(=O)(=O)Nc2nnc(CC(C)C)s2)cc1	-7.46%
CCCCN1CCCC[C@H]1C(=O)Nc1c(C)cccc1C	-5.63%
CC(=O)CCC(=O)O	0%
CN(C)CC[C@@H](c1ccc(Cl)cc1)c1ccccn1	6.53%
NC(=O)NC(=O)Cc1ccccc1	8.65%
CC1=C(C/C=C(\C)CCC[C@H](C)CCC[C@H](C)CCCC(C)C)C(=O)c2ccccc2C1=O	6.84%
COc1ccccc1O	22.3% [at 92.7 µM]
Nc1nc2c(ncn2CCC(CO)CO)c(=O)[nH]1	3.32%
CC1(C)[C@@H]2CC[C@@]1(C)C(=O)C2	1.81%
C[C@@H]1CCN(C(=O)[C@H](CCCN=C(N)N)NS(=O)(=O)c2cccc3c2NC[C@H](C)C3)[C@@H](C(=O)O)C1	14.6%
Nc1ccc(S(=O)(=O)Nc2ccccc2)cc1	11.7%
Oc1cccc(O)c1	2.59%
NCCNCCNCCNCCN	0.713% [at 9.22 µM]
O=C(Oc1ccccc1C(=O)O)c1ccccc1O	4.25%
Cc1cc2nc3c(=O)[nH]c(=O)nc-3n(C[C@H](O)[C@H](O)[C@H](O)CO)c2cc1C	21.9% [at 16.1 µM]
O=C1O[C@H]([C@@H](O)CO)C(O)=C1O	8.12%

Assay: qHTS of pediatric cancer cell lines to identify multiple opportunities for drug repurposing: Primary screen for LAN-5 cells (AID 1347100);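 note: plate controls were DMSO neutral control for no effect and bortezomib positive control for full effect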
Settings: LAN-5 neuroblastoma viability, CellTiter-Glo luminescence, 48 h; series mostly up to 46 µM; activity change, negative = cytotoxic: at the top concentration
Procedure, shortened: (§1)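 Cells (500-1,000/well) rested 5 h, then received compounds for 48 h; metabolically active cells were measured by CellTiter-Glo luminescence. Final concentrations spanned up to 46 µM (MIPE, 11-point) or 0.59 nM-46 µM (NPC, 8-point) in primary screens, 11-point in follow-ups.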

Compound	activity change, negative = cytotoxic
C=CCn1c(=O)n([C@@H]2O[C@H](CO)[C@@H](O)[C@H]2O)c2nc(N)[nH]c(=O)c21	32.1%
O=C1c2c(O)cccc2Cc2cccc(O)c21	19.6%
CCOc1ccc2ccccc2c1C(=O)N[C@@H]1C(=O)N2[C@@H]1SC(C)(C)[C@@H]2C(=O)O	24.3%
CC1CC(OC(=O)C(O)c2ccccc2)CC(C)(C)N1C (stereo unspecified)	12.5%
CCn1cc(C(=O)O)c(=O)c2cnc(N3CCNCC3)nc21	2.58%
CC1(C)CO[C@@H](CC(=O)O)CN1	19.4%
CCCCC(CC)COC(=O)c1ccccc1O (stereo unspecified)	6.41%
CCN(CC)C(=O)Nc1ccc(OCC(O)CNC(C)(C)C)c(C(C)=O)c1 (stereo unspecified)	-8.07%
C[C@@H]1CC[C@@]2(OC1)O[C@H]1C[C@H]3[C@@H]4CC[C@H]5C[C@@H](O)CC[C@]5(C)[C@H]4CC(=O)[C@]3(C)[C@H]1[C@@H]2C	-6.9% [at 4.84 µM]
C[C@@H]1CN(c2c(F)c(F)c3c(=O)c(C(=O)O)cn(C4CC4)c3c2F)C[C@H](C)N1	13.3% [at 16.1 µM]
Cc1ccc(C(C)C)cc2c(C)ccc1-2	14.8%
Cc1cc(O)cc2c1O[C@](C)(CCC[C@H](C)CCC[C@H](C)CCCC(C)C)CC2	4.78%
CCCCN1CCCC[C@H]1C(=O)Nc1c(C)cccc1C	-6.14%
CC1=C(C/C=C(\C)CCC[C@H](C)CCC[C@H](C)CCCC(C)C)C(=O)c2ccccc2C1=O	18.3%
COc1ccccc1O	23.5% [at 92.7 µM]
Nc1nc2c(ncn2CCC(CO)CO)c(=O)[nH]1	13.1%
N[C@H]1C(O)O[C@H](CO)[C@@H](O)[C@@H]1O (stereo partly specified)	-6.29%
C[C@@H](O)[C@H](N)C(=O)O	8.82% [at 16.1 µM]
CC1(C)[C@@H]2CC[C@@]1(C)C(=O)C2	18%
Nc1ccc(S(=O)(=O)Nc2ccccc2)cc1	8.43%
Oc1cccc(O)c1	12.5%
NCCNCCNCCNCCN	-15.5% [at 9.22 µM]
C[C@H](N)[C@H](O)c1cccc(O)c1	17.9%
Nc1ccc(S(=O)(=O)NC(=O)c2ccccc2)cc1	-3.9%

Assay: qHTS of pediatric cancer cell lines to identify multiple opportunities for drug repurposing: Primary screen for BT-12 cells (AID 1347101);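 note: plate controls were DMSO for no effect and bortezomib positive control for full effect; nearly all actives have a fitted effect of over 25% in size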
Settings: BT-12 viability, CellTiter-Glo luminescence, 48 h; series mostly up to 57.3 µM; activity change, negative = cytotoxic: at the top concentration
Procedure, shortened: as §1

Compound	activity change, negative = cytotoxic
C=CCn1c(=O)n([C@@H]2O[C@H](CO)[C@@H](O)[C@H]2O)c2nc(N)[nH]c(=O)c21	22.3%
O=C1c2c(O)cccc2Cc2cccc(O)c21	5.7%
CC1(C)OC(=O)NC1=O	7.46%
CCOc1ccc2ccccc2c1C(=O)N[C@@H]1C(=O)N2[C@@H]1SC(C)(C)[C@@H]2C(=O)O	10.8%
CC1CC(OC(=O)C(O)c2ccccc2)CC(C)(C)N1C (stereo unspecified)	8.26%
OCC(CO)N[C@H]1C[C@](O)(CO)[C@@H](O)[C@H](O)[C@H]1O	0.239%
CCn1cc(C(=O)O)c(=O)c2cnc(N3CCNCC3)nc21	4.31%
CC1(C)CO[C@@H](CC(=O)O)CN1	7.72%
CCCCC(CC)COC(=O)c1ccccc1O (stereo unspecified)	7.28%
CCN(CC)C(=O)Nc1ccc(OCC(O)CNC(C)(C)C)c(C(C)=O)c1 (stereo unspecified)	4.93%
C[C@@H]1CC[C@@]2(OC1)O[C@H]1C[C@H]3[C@@H]4CC[C@H]5C[C@@H](O)CC[C@]5(C)[C@H]4CC(=O)[C@]3(C)[C@H]1[C@@H]2C	6.34% [at 6.03 µM]
C[C@@H]1CN(c2c(F)c(F)c3c(=O)c(C(=O)O)cn(C4CC4)c3c2F)C[C@H](C)N1	10.2% [at 20.1 µM]
Cc1ccc(C(C)C)cc2c(C)ccc1-2	8.16%
Cc1cc(O)cc2c1O[C@](C)(CCC[C@H](C)CCC[C@H](C)CCCC(C)C)CC2	11%
COc1ccc(S(=O)(=O)Nc2nnc(CC(C)C)s2)cc1	1.31%
CCCCN1CCCC[C@H]1C(=O)Nc1c(C)cccc1C	-5.51%
CC(=O)CCC(=O)O	14.3%

Compound	activity change, negative = cytotoxic
CN(C)CC[C@@H](c1ccc(Cl)cc1)c1ccccn1	-2.61%
NC(=O)NC(=O)Cc1ccccc1	0.978%
CC1=C(C/C=C(\C)CCC[C@H](C)CCC[C@H](C)CCCC(C)C)C(=O)c2ccccc2C1=O	-0.926%
COc1ccccc1O	15.6% [at 116 µM]
Nc1nc2c(ncn2CCC(CO)CO)c(=O)[nH]1	4.19%
N[C@H]1C(O)O[C@H](CO)[C@@H](O)[C@@H]1O (stereo partly specified)	5.38%
C[C@@H](O)[C@H](N)C(=O)O	14.5% [at 20.1 µM]
CC1(C)[C@@H]2CC[C@@]1(C)C(=O)C2	7.37%
C[C@@H]1CCN(C(=O)[C@H](CCCN=C(N)N)NS(=O)(=O)c2cccc3c2NC[C@H](C)C3)[C@@H](C(=O)O)C1	-10.5%
Nc1ccc(S(=O)(=O)Nc2ccccc2)cc1	5.66%
Oc1cccc(O)c1	7.19%
NCCNCCNCCNCCN	0.69% [at 11.5 µM]
C[C@H](N)[C@H](O)c1cccc(O)c1	6.53%
O=C(Oc1ccccc1C(=O)O)c1ccccc1O	7.08%
Nc1ccc(S(=O)(=O)NC(=O)c2ccccc2)cc1	4.42%
Cc1cc2nc3c(=O)[nH]c(=O)nc-3n(C[C@H](O)[C@H](O)[C@H](O)CO)c2cc1C	-0.65% [at 20.1 µM]
O=C1O[C@H]([C@@H](O)CO)C(O)=C1O	8.33%
